Source: PubChem BioAssay
Rows were chosen to be rich in hits. Some 3% of all compounds tested hit in one or more screens of this group.
12-LOX inh – inhibitors of human 12S-lipoxygenase ALOX12. purified 12hLO, xylenol orange hydroperoxide absorbance. Potency, µM (top dose mostly 108 µM), usual class: inhibitors. AID 1671190. actives 1.1% (n = 580,000). P18054
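Hydroperoxide product was detected by ferrous iron/xylenol orange as the 573 to 405 nm absorbance ratio. Arachidonic acid at 40 uM (final) was turned over for 30 min at room temperature by 150 nM human 12hLO, pH 7.0 Hepes buffer, after 15 min compound preincubation.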
PLK1 PBD inh – PLK1 (human) polo-box domain binding inhibition; P53350; Potency, µM, hits mostly inhibitors; AID 720504; actives 2.8% (n = 360,000); Plk1 PBD binding of FITC phosphopeptide, fluorescence polarization; further: series mostly up to about 57 µM; nearly all actives have a fitted effect of over 65% in size
GCN5L2 inh – GCN5L2 (KAT2A) acetyltransferase inhibition; Q92830; GCN5L2 HAT assay, ThioGlo1 CoA-SH fluorescence; Potency, µM (top dose mostly 58.9 µM), hits mostly inhibitors; actives 0.21% (n = 390,000); AID 504327
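Preincubate 20nM GCN5L2 with compound 15 min, RT → add 50uM ThioGlo1 + 75uM H3(1-25) + 70uM acetyl-CoA → read fluorescence 0 and 20 min. Primary qHTS; fluorescent artifacts likely.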
VDR inh – vitamin D3 receptor (human) inhibition; Potency, µM, usual class: inhibitors; VDR-SRC2-3 peptide fluorescence polarization, 2 h; AID 504847; P11473; actives 0.93% (n = 400,000)
Target sequence (P11473 whole entry, looked up): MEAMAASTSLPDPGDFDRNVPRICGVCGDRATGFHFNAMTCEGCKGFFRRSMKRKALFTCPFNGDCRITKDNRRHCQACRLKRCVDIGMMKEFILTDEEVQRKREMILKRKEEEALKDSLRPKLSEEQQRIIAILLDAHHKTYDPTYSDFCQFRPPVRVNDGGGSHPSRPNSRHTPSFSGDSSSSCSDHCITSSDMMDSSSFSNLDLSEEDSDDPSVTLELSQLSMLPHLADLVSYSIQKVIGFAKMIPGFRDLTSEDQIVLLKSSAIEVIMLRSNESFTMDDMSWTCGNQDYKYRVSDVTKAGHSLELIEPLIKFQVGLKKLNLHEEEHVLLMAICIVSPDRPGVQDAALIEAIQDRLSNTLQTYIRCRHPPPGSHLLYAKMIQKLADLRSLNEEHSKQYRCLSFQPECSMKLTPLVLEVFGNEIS
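Signal is fluorescence polarization, reporting how far test compounds block the interaction of VDR with the SRC2-3 coregulator peptide after a 2 h room-temperature incubation.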
Hits are given with their value; – = inactive; ? = inconclusive; · = no result given. The call rests on the fitted dose curve; in most records, active means well fitted curve in the direction sought with a large enough effect; inconclusive means small, poorly fitted or top-dose-only effect, or another doubt; inactive means no such curve, though single readings can be large; an effect the other way counts as inactive or inconclusive.

SMILES	12-LOX inh	PLK1 PBD inh	GCN5L2 inh	VDR inh
C=CCn1cnnc1SCC(=O)c1c[nH]c2ccccc12	–	·	·	·
Nc1nc(N2CCN(C/C=C/c3ccccc3)CC2)nc2ccccc12	?	27µM	?	–
COc1cccc(-c2ccc3c(N)c(C(=O)Nc4ccc(C)c(F)c4)sc3n2)c1	–	·	25.1µM	–
Cc1ccc(N2C(S)=C(C#N)C(=O)NC23CCCCC3)cc1	?	–	–	31.6µM
O=C(CSc1nnc2[nH]c(=O)c(Cc3ccccc3)nn12)Nc1cccc(Cl)c1	25.1µM	·	·	·
Cc1sc(NC(=O)c2cc(-c3ccccc3)nc3ccccc23)c(C(N)=O)c1C	–	–	–	–
S=C(NCCCc1ccccc1)Nc1ccc(Cl)cc1	40µM	–	–	–
Cc1ccc(-c2nc(C#N)c(NCC(c3cccs3)N(C)C)o2)cc1 (stereo unspecified)	–	·	·	·
COc1ccccc1C(=O)COC(=O)c1cc(S(N)(=O)=O)ccc1F	–	·	·	·
O=C(O)c1[nH]c2ccccc2c1C(c1ccccc1)c1c(C(=O)O)[nH]c2ccccc12	–	27µM	–	?
Cc1ccc(C(NC(=O)N2CCCC2)C(Cl)Cl)cc1F (stereo unspecified)	–	–	–	?
CCOC(=O)c1nc(N)c(C(=O)OCC)[nH]1	–	11µM	–	–
COC(=O)Cc1cc(=O)n2[nH]cnc2n1	6.3µM	–	–	–
Cc1nn2c(-c3cccc(NC(=O)CSc4nc5ccccc5o4)c3)nnc2c2ccccc12	–	23.8µM	–	–
COC1=C(Br)C(=O)c2ncccc2C1=O	25.1µM	1.89µM	·	3.55µM
CC(NS(=O)(=O)c1cccc(Cl)c1)C(=O)Nc1ccc(-c2nc3ccccc3s2)cc1 (stereo unspecified)	–	–	–	–
CCCN1C(=O)/C(=c2\sc3nc(=O)c(Cc4ccc(C)cc4)nn3c2=O)c2ccccc21	50.1µM	29.9µM	–	?
CCOc1ccc(C2Nc3ccccc3C(=O)N2C2CC2)cc1OC (stereo unspecified)	–	·	·	·
O=C(NCc1cccc(Cl)c1)c1cc2cc(Cl)ccc2[nH]1	–	·	·	·
O=C(CCN1C(=O)C2C3C=CC(C3)C2C1=O)N1CCN(c2ccc([N+](=O)[O-])cc2)CC1 (stereo unspecified)	–	–	–	–
O=C(/C=C/c1ccccc1)c1ccc(O)cc1O	·	·	–	25.1µM
COCCCNCc1cc(=O)oc2ccc3ccccc3c12	–	·	·	·
COc1ccccc1-c1c(C)nn2c(N3CCN(c4ccccc4)CC3)cc(C)nc12	–	·	–	–
CCC(=O)N1CCc2cc(-c3csc(NC(=O)c4ccco4)n3)ccc21	–	–	–	–
Cc1ccc(Cc2c(-c3cccc(Br)c3)nc3ccc(Br)cn23)cc1	25µM	–	·	·
SMILES	12-LOX inh	PLK1 PBD inh	GCN5L2 inh	VDR inh
Oc1cccc2[nH]ncc12	–	·	·	·
CCOC(=O)C(Cc1ccccc1)NC(=O)CCc1nnc2ccc(N3CCCCC3)nn12 (stereo unspecified)	–	–	–	–
COC(=O)c1ccc(NC(=O)CSc2ccccc2)cc1	–	21.2µM	–	50.1µM
COc1ccc(-c2nnc3ccc(Nc4ccc(F)cc4)nn23)cc1	–	·	·	·
O=C(Cc1cccc2cccnc12)NCC1CC1	–	·	·	·
O=S(=O)(NN1CCOCC1)c1ccc(Br)cc1	–	7.5µM	–	?
Cc1cc(NC(=O)NCc2nc(-c3ccccc3C)oc2C)ccc1Cl	–	·	·	·
S=C(NCCSCc1ccccc1Cl)Nc1ccccc1	35µM	–	–	–
Cc1cc(C)c(C(N)C(=O)O)c(C)c1 (stereo unspecified)	–	·	·	·
CC[C@@H](C(=O)[C@@H](C)[C@@H](O)[C@H](C)CCc1ccc(C)c(O)c1C(=O)O)C1O[C@](CC)(C2CC[C@](O)(CC)[C@H](C)O2)C[C@@H]1C (stereo partly specified)	·	·	16µM	–
COC(=O)N1C(=O)[C@@](CC(C)C)(c2ccccc2)N1C(=O)OC	·	·	–	·
Cc1nc(N(C)C)c2sc(=S)n(-c3ccccc3)c2n1	–	26.7µM	–	–
Cc1ccc(S(=O)(=O)/N=C2/NC(=O)/C(=C/c3cc([N+](=O)[O-])ccc3O)S2)cc1	10µM	–	–	?
CCCNC(=O)c1c(O)c2c([nH]c1=O)CCCC2	–	?	–	–
COc1ccc(-c2nc3c(C)cc(Br)cn3c2CC2CCCCC2)cc1OC	7.1µM	–	·	·
O=C(O)c1ccc2c(=O)n(Cc3ccccc3)c(SCc3ccc([N+](=O)[O-])cc3)nc2c1	?	?	–	79µM
O=C(CSc1ncnc2sc3c(c12)CCC3)Nc1ccccc1C(=O)O	–	–	–	–
O=C(c1cc(Br)ccc1Cl)N1CCN(c2ncccn2)CC1	–	30µM	–	?
CC1=N/C(=C\c2ccc([N+](=O)[O-])cc2)C(=O)N1c1ccc(Br)c(C)c1	–	–	–	–
CC(C)(C)CC(=O)NC(=S)Nc1ccccc1C(F)(F)F	–	–	–	–
Oc1c(Br)cc(Br)cc1CNc1cccc2cccnc12	14µM	–	–	–
CC(C)(C=O)C1=CC(=O)c2ccccc2C1=O	39.8µM	2.12µM	–	44.7µM
COc1ccc(CN2CCNC(=O)C2CC(=O)NCCC2=CCCCC2)c(F)c1 (stereo unspecified)	11.2µM	–	–	–
Cc1cc(C)n(/N=C/c2ccc(O)cc2)c(=O)c1C#N	–	30µM	–	–
[O-]/C(=C(\C(=S)Nc1ccc(SC(F)F)cc1)[n+]1ccccc1)c1ccc(Cl)cc1Cl	?	–	–	–
SMILES	12-LOX inh	PLK1 PBD inh	GCN5L2 inh	VDR inh
Cn1c(=O)c2c(ncn2CC(=O)O)n(C)c1=O	–	·	·	·
O=C(c1cc(=O)[nH]c2ccccc12)N1CCN(c2cccc(C(F)(F)F)c2)CC1	?	19µM	–	?
N#CC1=C(N)SC(N)=C(C#N)C1c1cccc(O)c1	32µM	–	–	–
COCCN(Cc1cccs1)S(=O)(=O)c1cccc(C(=O)O)c1	–	·	·	·
O=C(Nc1ccc2nc3n(c(=O)c2c1)CCCCC3)C(=O)N1CCN(c2ccccc2F)CC1	–	30µM	–	?
CCCCN1C(=O)/C(=c2\sc3nc(=O)c(-c4ccccc4)nn3c2=O)c2ccccc21	?	26.7µM	–	?
CCCCCCn1c(SCC)nc2c1c(=O)[nH]c(=O)n2C	–	·	·	·
CCOc1ccc(CCN2C(=S)N([C@@H](CC(C)C)CN3CCCC3CN3C(=S)NC[C@@H]3CC(C)C)C[C@@H]2Cc2ccccc2)cc1 (stereo partly specified)	14µM	–	·	–
Cc1cccc(NC(=S)N/N=C2/CCCC(C)C2)c1 (stereo unspecified)	35µM	·	·	·
O=C(NCC(Cl)c1ccc2ccccc2c1)c1c(F)cccc1F (stereo unspecified)	35µM	–	–	–
O=C(Nc1sc2c(c1C(=O)O)CCCCC2)c1ccccc1	?	19µM	–	?
COc1ccc(Cl)cc1N1CC(O)=C(c2nc3ccc(C)cc3[nH]2)C1=N	–	·	·	·
COc1ccccc1-c1nnc(SCC(=O)NC2CCCCC2)o1	–	27µM	–	?
CCOC(=O)c1cnc(SCc2nc(-c3ccccc3Cl)oc2C)nc1N	–	·	·	·
